The results in this text go back to PubChem BioAssay.

The structures appear in SMILES notation. Activity calls are given as the source filed them.

Assay [1] concerns Plasmodium falciparum Sir2 (PF13_0152, Sir2A). Briefly: Plasmodium falciparum Sir2A binding compounds – biochemical, small-molecule microarray, 635 nm fluorescence, primary screen (AID 1098).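 Further: score merges spot fluorescence intensity with its signal-to-noise ratio.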 The settings on record: fluorescence 635 nm, higher = more signal.
Assay [2] is described as follows: probe aDKK1 binding to arrayed compounds – biochemical, biotinylated probe, 635/667 nm fluorescence, primary screen (AID 1099).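 Further: score merges 667nm spot fluorescence with signal to noise across triplicate slides.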 The settings on record: small-molecule microarray, higher = more signal.
A short description of assay [3]: probe aCHRDL2 binding to arrayed compounds – biochemical, biotinylated probe, 635/667 nm fluorescence, primary screen (AID 1100). To be noted: small-molecule microarray, higher = more signal.
Assay [4] in a line: change in splice reporter luminescence, either direction, cell-based, HEK293, spliceosome inhibition project, primary screen (AID 1101).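 Further: HEK293 cells carrying a splicing-competent luciferase reporter gene; test concentration not given here.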 To be noted: HEK293 splicing luciferase reporter, 24 h, higher = more signal, called active from +8 up or from −8 down. On the technique in general: In a reporter assay the amount or activity of a reporter protein is the signal.
Assay [5] addresses Fibroblast growth factor 10 (Homo sapiens) (UniProt O15520). Briefly: compounds binding fibroblast growth factor 10 – biochemical, small-molecule microarray, 635 nm fluorescence, primary screen (AID 1102). The settings on record: FGF10 binding, fluorescence 635 nm, higher = more signal.
Assay [6] has as its system glycogen synthase kinase-3 (GSK3A per assay name; protocol says GSK3B). In words: compounds binding glycogen synthase kinase-3 – biochemical, small-molecule microarray, 635 nm fluorescence, GSK3A, primary screen (AID 1103). Further: the record names both GSK3A and GSK3B. The settings on record: fluorescence 635 nm, higher = more signal.
The target of assay [7] is Epidermal growth factor receptor (Homo sapiens) (UniProt P00533). In words: compounds binding epidermal growth factor receptor – biochemical, small-molecule microarray, 635 nm fluorescence, primary screen (AID 1104).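 Further: score merges 667 nm emission intensity with spot signal to noise over triplicate slides.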 To be noted: EGFR binding, higher = more signal.
Sequence of Epidermal growth factor receptor (Homo sapiens) (P00533 whole entry, looked up): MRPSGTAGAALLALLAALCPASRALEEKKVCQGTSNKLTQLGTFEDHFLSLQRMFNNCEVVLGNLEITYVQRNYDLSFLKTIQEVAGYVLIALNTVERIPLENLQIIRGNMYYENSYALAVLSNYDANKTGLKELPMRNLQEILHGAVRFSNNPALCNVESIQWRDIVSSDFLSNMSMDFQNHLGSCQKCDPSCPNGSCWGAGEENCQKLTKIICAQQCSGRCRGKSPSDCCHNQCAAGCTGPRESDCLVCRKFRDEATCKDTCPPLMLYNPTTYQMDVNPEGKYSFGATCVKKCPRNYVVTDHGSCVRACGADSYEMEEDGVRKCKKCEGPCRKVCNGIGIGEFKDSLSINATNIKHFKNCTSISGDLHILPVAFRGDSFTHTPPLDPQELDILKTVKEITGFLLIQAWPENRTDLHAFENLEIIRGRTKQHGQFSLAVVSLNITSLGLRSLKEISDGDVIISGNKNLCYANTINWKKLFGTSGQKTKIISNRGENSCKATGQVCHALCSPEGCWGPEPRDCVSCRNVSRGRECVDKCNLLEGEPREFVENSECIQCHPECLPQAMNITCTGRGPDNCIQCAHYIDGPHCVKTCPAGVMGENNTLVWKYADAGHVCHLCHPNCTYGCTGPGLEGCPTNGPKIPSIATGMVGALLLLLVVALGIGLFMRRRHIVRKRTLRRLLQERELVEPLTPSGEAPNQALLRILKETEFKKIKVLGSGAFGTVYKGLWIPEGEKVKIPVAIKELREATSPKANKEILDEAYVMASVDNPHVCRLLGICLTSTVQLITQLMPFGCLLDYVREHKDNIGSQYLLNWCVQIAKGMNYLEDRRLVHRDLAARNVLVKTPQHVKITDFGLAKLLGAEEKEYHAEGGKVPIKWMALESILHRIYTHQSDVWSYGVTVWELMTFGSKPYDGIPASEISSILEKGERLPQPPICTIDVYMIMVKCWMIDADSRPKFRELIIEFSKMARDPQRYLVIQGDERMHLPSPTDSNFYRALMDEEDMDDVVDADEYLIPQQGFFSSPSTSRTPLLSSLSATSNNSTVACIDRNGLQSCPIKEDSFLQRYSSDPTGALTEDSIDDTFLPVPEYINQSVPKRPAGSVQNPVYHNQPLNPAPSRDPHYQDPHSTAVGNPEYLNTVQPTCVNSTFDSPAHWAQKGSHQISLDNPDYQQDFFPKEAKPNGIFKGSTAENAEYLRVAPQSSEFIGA
Assay [8] has as its target Follistatin-related protein 3 (Homo sapiens) (UniProt O95633). Briefly: compounds binding follistatin-related protein 3 – biochemical, small-molecule microarray, 635 nm fluorescence, primary screen (AID 1105).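 Further: score merges emission near 667 nm and signal to noise per printed spot across three slides.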 To be noted: FSTL3 binding, higher = more signal.
For assay [9], the target named is Dickkopf-related protein 1 (Homo sapiens) (UniProt O94907). Briefly: small molecules binding DKK1 protein – biochemical, small-molecule microarray, 635 nm fluorescence scan, primary screen (AID 1106).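 Further: score merges emission near 667 nm with signal to noise over three replicate slides.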 The settings on record: higher = more signal.
Sequence of Dickkopf-related protein 1 (Homo sapiens) (O94907 whole entry, looked up): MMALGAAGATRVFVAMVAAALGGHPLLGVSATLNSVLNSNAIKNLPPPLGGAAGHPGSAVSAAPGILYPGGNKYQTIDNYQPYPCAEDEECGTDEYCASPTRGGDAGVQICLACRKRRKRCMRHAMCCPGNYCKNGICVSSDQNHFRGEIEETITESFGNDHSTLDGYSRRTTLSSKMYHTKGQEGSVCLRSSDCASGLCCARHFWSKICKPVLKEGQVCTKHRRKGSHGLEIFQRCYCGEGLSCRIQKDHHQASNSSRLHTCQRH
The subject of assay [10] is Inhibin beta A chain (activin A). In words: small molecules binding activin A – biochemical, small-molecule microarray, 635 nm fluorescence scan, primary screen (AID 1107).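 Further: mouse activin A protein probed at 4.33 µg/mL on printed slides; score merges bound-protein fluorescence near 667 nm with spot signal-to-noise.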 To be noted: INHBA, higher = more signal.
For assay [11], the system named is Human papillomavirus type 1a protein E7 (residues 44-93). Briefly: small molecules binding HPV E7 44-93 – biochemical, small-molecule microarray, residues 44-93, 635 nm fluorescence, primary screen (AID 1108).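 Further: E7 fragment applied at 1 µg/mL in TBST for 1 h at 4 C; score combines spot fluorescence with its signal to noise ratio.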 The settings on record: fluorescence 635 nm, higher = more signal.
A short description of assay [12]: hepatitis C replication reporter changes, two-sided – Huh7 cells, luciferase reporter, HCV replication inhibitor project, primary screen (AID 1109).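 Further: huh7 hepatoma cells harbouring a luciferase neomycin HCV replicon reporter; luciferase luminescence as measure of HCV replicon replication; test concentration not given here.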 The settings on record: Huh7 HCV replicon luciferase reporter, 48 h; higher = more signal.
The target of assay [13] is Left-right determination factor 2 (Homo sapiens) (UniProt O00292). In words: small molecules binding LEFTY2 protein – biochemical, small-molecule microarray, 635 nm fluorescence scan, primary screen (AID 1110). To be noted: higher = more signal.
Sequence of Left-right determination factor 2 (Homo sapiens) (O00292 whole entry, looked up): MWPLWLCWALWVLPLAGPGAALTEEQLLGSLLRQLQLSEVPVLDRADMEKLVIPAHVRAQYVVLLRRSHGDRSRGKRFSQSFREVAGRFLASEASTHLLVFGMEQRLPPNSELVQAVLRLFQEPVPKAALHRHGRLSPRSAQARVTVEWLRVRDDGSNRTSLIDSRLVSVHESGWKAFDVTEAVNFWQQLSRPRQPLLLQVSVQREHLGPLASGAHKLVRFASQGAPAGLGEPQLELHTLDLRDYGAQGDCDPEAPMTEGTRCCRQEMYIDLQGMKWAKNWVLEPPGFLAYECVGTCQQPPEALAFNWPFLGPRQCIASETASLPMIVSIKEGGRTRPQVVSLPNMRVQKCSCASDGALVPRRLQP
Assay [14] addresses Calmodulin-1 (Homo sapiens) (UniProt P0DP23). In words: small molecules binding calmodulin-1 with EGTA – biochemical, small-molecule microarray, Cy5-labelled CALM1, profiling panel (AID 1111).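 Further: labelled calmodulin applied in Tris saline Tween buffer holding calcium plus EGTA and DTT.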 The settings on record: Cy5-CALM1 binding fluorescence, higher = more signal.
For assay [15] the target is unchanged. Briefly: small molecules binding Ca-loaded calmodulin-1 – biochemical, small-molecule microarray, Cy5-labelled CALM1, plus calcium, artefact control for SMM control-protein annotation, profiling panel (AID 1112).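 Further: score merges spot fluorescence with signal to noise from triplicate slides.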 To be noted: Cy5-CALM1 binding fluorescence, higher = more signal.
A short description of assay [16]: probe aWnt5a binding to arrayed compounds – biochemical, biotinylated probe, 635/667 nm fluorescence, primary screen (AID 1113).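 Further: score merges 667 nm fluorescence intensity with signal-to-noise per printed feature.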 To be noted: small-molecule microarray, higher = more signal.
Assay [17] in a line: probe aShh binding to arrayed compounds – biochemical, biotinylated probe, 635/667 nm fluorescence, primary screen (AID 1114).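 Further: probe is biotin-labelled aShh protein from a stem cell growth factor screen; measures binding of labelled protein to compounds printed on the slide; score merges feature fluorescence at 667 nm with signal-to-noise.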 The settings on record: small-molecule microarray, higher = more signal.
A short description of assay [18]: probe aNog binding to arrayed compounds – biochemical, biotinylated probe, 635/667 nm fluorescence, primary screen (AID 1115).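 Further: probe is biotinylated aNog protein used at 0.15 µg/mL for 1 h at 4 C; z-score combines 667 nm fluorescence of each spot with its signal to noise.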 To be noted: small-molecule microarray, higher = more signal.
Assay [19] deals with Torsin-1A-interacting protein 1 (Homo sapiens) (UniProt Q5JTV8). In words: compound microarray binding of lysate hLAP1 – cell lysate, small-molecule microarray, COS7 lysate, 635/667 nm fluorescence, primary screen (AID 1116). To be noted: 635 nm fluorescence, higher = more signal.
Sequence of Torsin-1A-interacting protein 1 (Homo sapiens) (Q5JTV8 whole entry, looked up): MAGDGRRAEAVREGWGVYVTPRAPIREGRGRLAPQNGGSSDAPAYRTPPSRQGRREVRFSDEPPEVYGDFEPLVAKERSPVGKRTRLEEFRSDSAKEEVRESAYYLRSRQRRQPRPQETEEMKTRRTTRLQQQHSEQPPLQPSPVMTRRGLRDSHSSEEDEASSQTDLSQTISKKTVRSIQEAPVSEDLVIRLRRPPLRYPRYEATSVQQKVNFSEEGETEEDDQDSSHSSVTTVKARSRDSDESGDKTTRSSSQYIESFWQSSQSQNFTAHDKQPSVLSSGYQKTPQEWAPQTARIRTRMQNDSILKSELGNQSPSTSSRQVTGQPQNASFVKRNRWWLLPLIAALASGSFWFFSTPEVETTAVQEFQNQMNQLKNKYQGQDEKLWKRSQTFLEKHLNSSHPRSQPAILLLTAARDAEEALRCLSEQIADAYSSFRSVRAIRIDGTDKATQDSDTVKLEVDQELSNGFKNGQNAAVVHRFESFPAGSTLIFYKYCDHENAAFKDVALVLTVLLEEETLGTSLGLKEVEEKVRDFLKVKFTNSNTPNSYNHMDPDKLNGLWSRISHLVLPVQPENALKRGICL
In assay [20] the target is Alpha-bungarotoxin (Bungarus multicinctus) (UniProt P60615). In words: compounds binding labelled alpha-BTX control protein – biochemical, small-molecule microarray, Alexa647 label, 635/667 nm fluorescence, artefact control for SMM control protein annotation, profiling panel (AID 1117). To be noted: alpha-BTX-A647 binding fluorescence, higher = more signal.
Sequence of Alpha-bungarotoxin (Bungarus multicinctus) (P60615 whole entry, looked up): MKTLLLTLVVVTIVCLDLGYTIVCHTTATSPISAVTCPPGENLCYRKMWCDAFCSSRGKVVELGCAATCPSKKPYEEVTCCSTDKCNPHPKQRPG

Sequence of Follistatin-related protein 3 (Homo sapiens) (O95633 whole entry, looked up): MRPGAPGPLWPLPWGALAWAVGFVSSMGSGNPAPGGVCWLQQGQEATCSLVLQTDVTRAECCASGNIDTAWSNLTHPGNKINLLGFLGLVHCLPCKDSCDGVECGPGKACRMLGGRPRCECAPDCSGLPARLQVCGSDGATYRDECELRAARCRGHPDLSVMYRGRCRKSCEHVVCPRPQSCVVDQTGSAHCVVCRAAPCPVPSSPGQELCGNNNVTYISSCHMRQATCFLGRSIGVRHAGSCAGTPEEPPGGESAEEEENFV
Sequence of Fibroblast growth factor 10 (Homo sapiens) (O15520 whole entry, looked up): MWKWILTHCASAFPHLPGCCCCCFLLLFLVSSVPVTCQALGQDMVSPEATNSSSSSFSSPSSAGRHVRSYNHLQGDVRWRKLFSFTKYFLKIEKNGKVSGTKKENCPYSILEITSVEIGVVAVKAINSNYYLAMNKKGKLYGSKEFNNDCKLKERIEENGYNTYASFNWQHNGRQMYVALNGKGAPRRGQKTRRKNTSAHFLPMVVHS

On to `O=C1O[C@H](c2ccccc2)[C@H](c2ccccc2)N2[C@H]1[C@@H](C(=O)O)[C@]1(C(=O)Nc3ccc(C#CC4=CCCCC4)cc31)[C@H]2c1ccccc1OCCO`, for which the composite z-score in assay [1] is 1.49; in [2] it was -0.738; in assay [3] it was 0.134; in [5], 1.19; in assay [6] it was 1.32; in assay [7] it was 0.228. In addition, the composite z-score in assay [8] is 1.23; in assay [9] it was 0.455; in assay [10] it was 1.01; in assay [11] it was -0.65; in [13], 0.663; in [14], 1.61. The composite z-score in assay [15] is 0.179; in [16] it was 0.795; in assay [17], -0.602; in [18], 0.948; in assay [19], 0.926; in [20], 2.23. Further, the z-score was -0.246 (inactive) in [4] and -2.4 in assay [12].
Turning to `COC(=O)[C@@]1(Cc2ccc(OC)cc2)[C@H]2c3cc(C(=O)N4CCCC4)n(Cc4ccc(OC)c(OC)c4)c3C[C@H]2CN1C(=O)c1ccccc1`, the composite z-score in [1] worked out at 1.04; in assay [2], 1.56; in assay [3], 0.9; in assay [5] it was 0.784; in assay [6], 1.17; in assay [7], 1.34. The composite z-score in assay [8] turned out to be 1.42; in assay [9], 0.56; in assay [10], 1.01; in assay [11], 1.39; in [13], 0.381; in [14] it was 2.16. Besides, the composite z-score is 0.811 in assay [15]; -0.158 in [16]; -0.008 in assay [17]; 0.162 in [18]; 0.371 in assay [19]; 0.381 in assay [20]. Further, the z-score in assay [4] was -1.81 (inactive); in [12] it was -1.72.
For `O=C1[C@H]2C=C(Br)[C@H](C[C@@H]2c2ccccc2)[C@@]12CO2`, the composite z-score in assay [1] was -0.0067; in [2], -0.217; in assay [3], -0.261; in [5], 0.774; in assay [6], 0.381; in assay [7], 0.513. In addition, the composite z-score is 0.733 in assay [8]; 0.765 in [9]; 0.648 in [10]; 0.235 in assay [11]; 1.02 in assay [13]; -0.428 in [14]. Also, the composite z-score was -0.441 in assay [15]; -0.152 in assay [16]; -0.414 in [17]; -0.461 in assay [18]; 0.0974 in assay [19]; 0.0148 in assay [20]. The z-score in assay [4] is 0.723 (inactive); in assay [12], -3.33.
As for `C=C(CCCC)C(=O)CC[C@@H](OC(=O)c1cccnc1)c1ccc(CO)o1`, the composite z-score in [1] is 1.15; in [2], 0.0013; in [3] it was -0.269; in assay [5], 1.21; in [6], 0.958; in assay [7], 0.641. The composite z-score in assay [8] amounted to 0.916; in [9], 0.576; in assay [10], 1.3; in assay [11], 0.94; in assay [13], 0.654; in assay [14], 0.916. Besides, the composite z-score in assay [15] was -1.3; in assay [16], 0.0003; in assay [17], -0.0035; in assay [18], -0.0333; in assay [19], 0.387; in assay [20], 0.781. For the same compound, the z-score in [4] is 0.08 (inactive); in [12] it was -1.39.
On to `CN1C(=O)C2C=CC(C(O)c3ccc(I)cc3)N(N3CCCCC3)C2C1=O` (stereo not given), for which the composite z-score was 1.36 in assay [1]; 0.382 in [2]; 1.21 in [3]; 1.07 in assay [5]; 0.354 in assay [6]; 0.396 in assay [7]. Besides, the composite z-score was 1.34 in assay [8]; -0.147 in assay [9]; 0.72 in [10]; 1.43 in assay [11]; 0.0759 in assay [13]; 1.64 in assay [14]. Moreover, the composite z-score turned out to be 0.219 in assay [15]; 0.0599 in [16]; 0.184 in [17]; 1.34 in assay [18]; 1.19 in [19]; 1.22 in assay [20]. Moreover, the values for the z-score in assay [4] and in assay [12] were 1.18 (inactive) and -0.435, respectively.
